The text below walks through data of PubChem BioAssay (NCATS).

Test [1] can be described thus: qHTS Assay for Identification of Small Molecule Agonists for NFkB Signaling Pathway. (AID 624478).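 Also: compounds tested together with TNF alpha at its EC50 of 10 pM; 0% is about no effect.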 Put shortly: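 Read-out: 460/530 nm emission at 405 nm excitation after 2 h LiveBLAzer loading; ME-180 NFkB-bla reporter cells exposed 5 h at 37 C to compounds with 10 pM TNF alpha final.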
(In general: qHTS replaces the single test concentration by a dilution series.)

Test [2] in a line: Cell Proliferation Assay against the HBL1 Cell Line (AID 651646).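 Also: cells exposed to compound for 48 h before reading.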 The note with it: HBL1 DLBCL cells; at 46.1 µM (top of the series) unless noted. Put shortly:
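After a 48 h incubation of 500 HBL1 cells/well in phenol red-free RPMI plus 5% FBS, relative luciferase units from CellTiter-Glo gave percent activity against DMSO and 9.2 uM bortezomib (final) controls.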

The nature of test [3]: Cell Proliferation Assay against the TMD8 Cell Line (Caspase readout at 8 hrs) (AID 651713).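 Also: 0% = DMSO and 100% = 9.2 µM bortezomib caspase signal.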 The gist of the method: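 Apoptosis readout: caspase 3/7 luminescence (Caspase-Glo), 15 min RT. Cells: TMD8, 500/well, RPMI + 5% FBS, no phenol red. Exposure 8 h, 37C. % activity vs DMSO = 0, bortezomib 9.2 uM final = 100.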
Test [4] can be described thus: qHTS for small molecule inhibitors of Yes1 kinase: Counter Assay (AID 686950).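 Also: no kinase present so only ADP-Glo detection of a fixed ADP amount is tested; luminescence from ADP-Glo reporting ADP in a fixed ATP and ADP mixture; 0% = DMSO wells with ATP plus ADP and -100% = ATP-only wells without ADP.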 Put shortly:
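Measuring interference with ADP-Glo, the assay ran 60 min at room temperature on an ATP/ADP mix lacking enzyme. Values were normalized to ATP-plus-ADP (maximum) and ATP-only (minimum) DMSO controls.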

The nature of test [5]: Cell Proliferation Assay against the TMD8 Cell Line (Caspase readout at 16 hrs) (AID 651712).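 Also: 0% = DMSO and 100% = 9.2 µM bortezomib caspase activation.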 The gist of the method: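 16 h, 37 °C, TMD8 (500 cells/well), RPMI/5% FBS no phenol red; Caspase-Glo 3/7, 15 min RT, luminescence; %act: DMSO 0, bortezomib 9.2 uM final 100.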
The target of test [6] is Tyrosine-protein kinase Yes (Homo sapiens) (UniProt P07947). As to the kind of experiment: qHTS for small molecule inhibitors of Yes1 kinase: Primary Screen (AID 686947).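 Also: plate controls were DMSO with enzyme for no effect and no-enzyme DMSO wells for full effect; nearly all actives have a fitted effect of over 60% in size.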 Put shortly: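 In this qHTS format, inhibition is expressed relative to DMSO controls with enzyme (maximum) and without enzyme (minimum). The 60 min room-temperature reaction uses 0.1 mM ATP, with ADP detected by luminescence.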
Chain of Tyrosine-protein kinase Yes (Homo sapiens) (P07947 whole entry, looked up): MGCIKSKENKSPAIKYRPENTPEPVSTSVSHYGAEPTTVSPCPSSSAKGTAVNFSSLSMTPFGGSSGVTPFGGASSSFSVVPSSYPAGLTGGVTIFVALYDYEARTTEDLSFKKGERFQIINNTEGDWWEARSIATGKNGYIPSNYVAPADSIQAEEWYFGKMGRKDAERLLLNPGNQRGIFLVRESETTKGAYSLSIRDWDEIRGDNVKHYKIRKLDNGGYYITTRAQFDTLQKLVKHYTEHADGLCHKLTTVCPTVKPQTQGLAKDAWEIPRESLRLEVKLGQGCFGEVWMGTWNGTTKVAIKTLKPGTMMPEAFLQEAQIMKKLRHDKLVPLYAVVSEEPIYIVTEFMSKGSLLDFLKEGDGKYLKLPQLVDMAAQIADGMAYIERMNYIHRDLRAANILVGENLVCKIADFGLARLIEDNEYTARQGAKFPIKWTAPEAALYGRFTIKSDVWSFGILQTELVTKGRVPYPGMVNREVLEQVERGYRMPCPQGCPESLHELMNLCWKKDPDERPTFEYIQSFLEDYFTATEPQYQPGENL

A short description of test [7]: qHTS assay for small molecule agonists of the antioxidant response element (ARE) signaling pathway (AID 651741; active = well fitted activation curve with a large enough effect in the signal ratio; the % refers to the signal ratio; also: % of control where 0% means no effect). Put shortly:
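Beta-lactamase reporter expression driven by the antioxidant response element in HepG2 cells was detected by fluorescence with LiveBLAzer B/G FRET substrate (2 h, room temperature) following 16 h compound treatment at 37 C.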

Test [8] in a line: qHTS assay for small molecule activators of the p53 signaling pathway (AID 651743; active = well fitted activation curve with a large enough effect in the signal ratio, not every such curve was filed as active; the % refers to the signal ratio; also: % of control where 0% means no effect). The note with it: HCT-116 p53RE-bla, beta-lactamase FRET ratio, 16 h; activation: stronger effect = higher value. The gist of the method: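 Here HCT-116 cells with an integrated p53-responsive beta-lactamase gene were incubated with compounds (16 hours, 37 C) after a 5-hour plating period; beta-lactamase activity was detected as fluorescence intensity via B/G FRET substrate.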

The nature of test [9]: qHTS assay for small molecule activators of the nuclear factor-kappa B (NF-kB) signaling pathway (AID 651749; active = well fitted activation curve with a large enough effect in the signal ratio; the % refers to the signal ratio; also: % of control where 0% means no effect). The note with it: NF-kB-bla ME-180 cells, beta-lactamase FRET ratio, 16 h; stronger effect = higher value. Put shortly: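 Beta-lactamase reporter expression, controlled by NF-kB response elements in ME-180 cells, was quantified fluorometrically via FRET disruption; cells at 2,000/well had been incubated with 23 nL test compound for 16 hr.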

The target of test [10] is Peroxisome proliferator-activated receptor alpha (Homo sapiens) (UniProt Q07869). The test can be described thus: qHTS assay for small molecule agonists of the peroxisome proliferator-activated receptor alpha (PPARalpha) signaling pathway (AID 651778). Also: % of control where 0% means no effect. The note with it: PathHunter PPARalpha complementation, chemiluminescence, 6 h; stronger effect = higher value. Put shortly:
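Cells plated at 2,000/well and held overnight at 37 C, 5% CO2, then compound added by pin tool for 6 hr; after PathHunter detection reagent and 60 min at room temperature, chemiluminescence from enzyme complementation was read.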

Test [11] addresses Arylsulfatase A (Homo sapiens) (UniProt P15289). The test can be described thus: qHTS screen for enhancers of Arylsulfatase A (ASA1): LOPAC Validation Assay (AID 720538). The note with it: outcome: dose series up to 57.5 µM. The gist of the method:
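Enhancer assay in patient-derived MLD fibroblasts carrying ASA-I179S: 48 h compound exposure at 37 C, then 14 h room-temperature pNCS turnover (0.5 mM final) in lysis buffer. Read by fluorescence at 525/598 nm after NaOH stop.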

The nature of test [12]: qHTS for compounds that reverse cellular toxicity of Amyloid beta (A-beta) peptide in yeast: LOPAC Validation Assay (AID 720559).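 Also: plate controls were DMSO for no effect and equimolar ferric chloride plus clioquinol rescue for full effect.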 The gist of the method: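 Rescue of A-beta toxicity was scored as yeast growth by 600 nm absorbance after 48 hr at 30 C with compound. Normalization used DMSO (negative) and equimolar ferric chloride plus clioquinol (positive).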
A short description of test [13]: qHTS for Activators of Parkin Expression: LOPAC Validation Assay (NLuc Reporter) (AID 720572;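 also: 0% = DMSO and 100% = positive control compound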). The gist of the method: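 Cells harboring the Parkin-promoter coincidence reporter were treated for 24 h at seven concentrations. NLuc output was measured sequentially after the FLuc channel and scaled between DMSO and positive control values.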
The target of test [14] is Tumor necrosis factor (Homo sapiens) (UniProt P01375). The test can be described thus: qHTS assay to identify small molecules that stimulate Tumor Necrosis Factor-alpha (TNF-alpha) secretion (AID 651757; active = well fitted curve in the direction sought with a large enough effect in the signal ratio; the % refers to the signal ratio; also: 0% is about no effect). The gist of the method:
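THP-1 cells, 3000/well; compound 17 hrs, 37 C; add cryptate/XL665 anti-TNF-alpha antibody pair; 3 hr RT; TR-FRET (HTRF) read of secreted TNF-alpha. Quantitative HTS format.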

Test [15] concerns the target Nuclear receptor ROR-gamma (Homo sapiens) (UniProt P51449). As to the kind of experiment: qHTS assay for small molecule antagonists of the retinoid-related orphan receptor gamma (ROR-gamma) signaling pathway (AID 651802).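 Also: CHO cells with doxycycline-induced ROR-gamma expression; luciferase reporter luminescence driven by ROR response element; % is scaled to controls: 0 for no effect and ±100 for the full control effect; nearly all actives have a fitted effect of over 60% in size.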 Put shortly: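 Luciferase read-out: ONE-Glo luminescence after 30 min at room temperature, following 16hr doxycycline induction at 37C, 5% CO2 of CHO cells with TET-inducible ROR and RORE-LUC reporter; decreased luminescence = reduced reporter activity.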

Inconclusive results are not listed. Calls of active or inactive are those of the source. Unless noted, calls follow the shape of the dose curve; as a rule, active = well fitted curve in the direction sought with a large enough effect; inconclusive = small, poorly fitted or top-dose-only effect, or another doubt; inactive = no such curve, though single readings can be large; an effect the other way counts as inactive or inconclusive.

Chain of Arylsulfatase A (Homo sapiens) (P15289 whole entry, looked up): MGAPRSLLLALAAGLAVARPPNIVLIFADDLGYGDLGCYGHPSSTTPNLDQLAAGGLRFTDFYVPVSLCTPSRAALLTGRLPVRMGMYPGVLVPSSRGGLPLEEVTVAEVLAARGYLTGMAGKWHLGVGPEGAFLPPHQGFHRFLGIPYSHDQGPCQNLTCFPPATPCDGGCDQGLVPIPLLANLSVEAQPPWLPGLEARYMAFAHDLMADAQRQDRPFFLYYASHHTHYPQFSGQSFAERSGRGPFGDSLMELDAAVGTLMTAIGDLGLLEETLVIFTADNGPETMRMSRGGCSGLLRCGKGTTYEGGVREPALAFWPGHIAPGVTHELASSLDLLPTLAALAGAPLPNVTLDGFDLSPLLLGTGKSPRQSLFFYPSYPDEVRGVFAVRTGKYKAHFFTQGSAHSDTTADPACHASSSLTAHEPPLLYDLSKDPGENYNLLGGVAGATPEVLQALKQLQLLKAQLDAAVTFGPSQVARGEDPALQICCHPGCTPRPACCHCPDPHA
Chain of Peroxisome proliferator-activated receptor alpha (Homo sapiens) (Q07869 whole entry, looked up): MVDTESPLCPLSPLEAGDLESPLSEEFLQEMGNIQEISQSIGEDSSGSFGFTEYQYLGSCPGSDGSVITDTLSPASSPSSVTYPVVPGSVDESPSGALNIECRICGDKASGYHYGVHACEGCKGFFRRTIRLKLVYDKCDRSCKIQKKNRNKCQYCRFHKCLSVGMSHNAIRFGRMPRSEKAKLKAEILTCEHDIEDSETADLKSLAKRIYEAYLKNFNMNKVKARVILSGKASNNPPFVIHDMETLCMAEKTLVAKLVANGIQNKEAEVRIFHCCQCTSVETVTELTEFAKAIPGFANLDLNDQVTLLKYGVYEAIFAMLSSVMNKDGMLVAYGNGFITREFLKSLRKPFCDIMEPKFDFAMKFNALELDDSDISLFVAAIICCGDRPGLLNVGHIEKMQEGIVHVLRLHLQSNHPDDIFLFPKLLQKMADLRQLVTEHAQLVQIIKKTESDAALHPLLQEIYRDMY
Chain of Nuclear receptor ROR-gamma (Homo sapiens) (P51449 whole entry, looked up): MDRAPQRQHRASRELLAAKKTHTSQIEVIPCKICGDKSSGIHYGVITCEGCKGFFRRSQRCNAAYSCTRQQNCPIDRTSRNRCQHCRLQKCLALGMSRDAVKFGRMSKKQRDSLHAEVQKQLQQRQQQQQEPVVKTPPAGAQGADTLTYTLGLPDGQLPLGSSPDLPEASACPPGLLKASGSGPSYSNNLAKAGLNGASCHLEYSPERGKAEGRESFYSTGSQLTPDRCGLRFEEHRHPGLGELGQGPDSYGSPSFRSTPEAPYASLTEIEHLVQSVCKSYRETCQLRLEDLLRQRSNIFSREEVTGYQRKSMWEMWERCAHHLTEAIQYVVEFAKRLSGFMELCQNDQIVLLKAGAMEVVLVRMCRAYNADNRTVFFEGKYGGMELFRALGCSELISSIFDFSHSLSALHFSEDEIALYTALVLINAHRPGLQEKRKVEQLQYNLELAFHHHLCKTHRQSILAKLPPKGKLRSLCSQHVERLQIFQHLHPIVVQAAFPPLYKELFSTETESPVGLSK
Chain of Tumor necrosis factor (Homo sapiens) (P01375 whole entry, looked up): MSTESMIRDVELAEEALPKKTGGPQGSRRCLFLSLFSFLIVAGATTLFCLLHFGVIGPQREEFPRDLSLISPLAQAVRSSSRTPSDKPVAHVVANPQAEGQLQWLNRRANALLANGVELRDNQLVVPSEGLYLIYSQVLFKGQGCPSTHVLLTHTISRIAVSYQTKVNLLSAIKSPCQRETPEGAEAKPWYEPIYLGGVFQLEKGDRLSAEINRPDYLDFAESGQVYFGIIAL

On to `Cc1cc2c(F)c(Oc3ncnn4cc(OC[C@@H](C)O)c(C)c34)ccc2[nH]1`, for which the compound was classed as inactive in test [1] and in test [4]. For the same compound, in [2], the viability, percent of control is 34.5%. Moreover, the Potency result in test [3] is “inactive”.
Turning to `CNC(=O)c1ccc(N2C(=S)N(c3ccc(C#N)c(C(F)(F)F)c3)C(=O)C2(C)C)cc1F`, the compound was called inactive in test [1] and in test [4]. Besides, the viability, percent of control in test [2] turned out to be 83.2%. The Potency result in test [5], in test [3] and in test [6] was “inactive” throughout.
Take `Cc1[nH]c(=O)c(C#N)cc1-c1ccncc1`: the Potency entry in test [7] and in test [13] was “inactive” each time. For the same compound, the activation in [8] was -6.25% (inactive); in test [9], -0.647% (inactive). Besides, the max response in test [10] is 0.228% (inactive). The outcome in [11] was “inactive; inhibitor; fitted 5.3582 uM”. In addition, the call in test [12] was inactive.
In the case of `O=c1n(CCCN2CCN(c3cccc(Cl)c3)CC2)nc2ccccn12`, the outcome in test [11] and in test [12] was inactive. Further, in [13], the Potency result is “inactive”.
With `O=C(O)COCCN1CCN(C(c2ccccc2)c2ccc(Cl)cc2)CC1` (stereo unspecified), the call in test [12] was inactive. In test [13], the Potency result is “inactive”.
Take `N[C@@H]1CONC1=O`: in [11], the outcome was inactive.
Turning to `CCOC(=O)N1CCC(=C2c3ccc(Cl)cc3CCc3cccnc32)CC1`, the compound was classed as inactive in test [12]. Besides, the Potency entry in [13] was “inactive”.
Take `O=NN(CCCl)C(=O)NCCCl`: the activation in [8] was 14.7% (inactive); in test [9], -1.3% (inactive). In addition, the max response in test [10] is -2.23% (inactive). Besides, the outcome in [12] was inactive. For the same compound, the Potency result in [13] was “inactive”.
Regarding `O=c1[nH]cnc2[nH]ncc12`, the activation in test [9] is 1.17% (inactive). The result in [14], in [15], in test [11] and in test [12] was inactive. Moreover, the max response in [10] is -0.201% (inactive). In addition, the Potency entry in test [13] is “inactive”.
Take `CCn1cc(C(=O)O)c(=O)c2cc(F)c(N3CCNC(C)C3)c(F)c21` (stereo unspecified): the outcome in [11] and in test [12] was inactive. Further, the Potency result in test [13] is “inactive”.
Consider `O=C(Nc1ccc(F)c(C(F)(F)F)c1)Nc1nnc(-c2ccncc2)s1`, for which the Potency entry in test [6] is “inactive”. Besides, the result in test [4] was inactive.
With `CC(C)(C)NCC(O)c1ccc(O)c(CO)c1` (stereo unspecified), the outcome in test [11] was “inactive; inhibitor; fitted 8.4921 uM”. In addition, the call in test [12] was inactive. The Potency result in test [13] was “inactive”.
For `O=C1CCC(N2C(=O)c3ccccc3C2=O)C(=O)N1` (stereo unspecified), the Potency result in test [7] and in [13] was “inactive” each time. Moreover, the figures for the activation in test [8] and in test [9] were -2.08% (inactive) and -0.119% (inactive), respectively. In addition, the max response in [10] was -0.602% (inactive). Also, in test [11], the outcome is “inactive; inhibitor; fitted 0.0301 uM”. In addition, the outcome in [12] was inactive.
`NCCc1ccc(O)c(O)c1`: the call in [12] was inactive. Further, the Potency entry in test [13] was “inactive”.
For the compound `NC(N)=NC(=O)c1nc(Cl)c(N)nc1N`, the values for the activation in test [8] and in test [9] were -2.4% (inactive) and -0.363% (inactive), respectively. Further, the outcome in test [14], in test [15], in test [4] and in test [12] was inactive. Also, the max response in test [10] is -5.82% (inactive). Besides, the Potency result in test [6] and in [13] was “inactive” throughout.
With `O=C1CCc2cc(OCCCCc3nnnn3C3CCCCC3)ccc2N1`, the outcome in test [11] and in [12] was inactive. Also, in test [13], the Potency result is “inactive”.
As to `CCCCNc1cc(C(=O)O)cc(S(N)(=O)=O)c1Oc1ccccc1`, the outcome in test [11] and in test [12] was inactive. Further, the Potency entry in test [13] was “inactive”.
`NC[C@H](O)c1ccc(O)c(O)c1`: the max response in [10] is -1.8% (inactive). Moreover, the outcome in [11] was inactive.
